Screens (PubChem BioAssay)
Cycloheximide cs: affects cycloheximide protein synthesis inhibition readout, counter-screen. 300,000 compounds, 12% hits. max response, %. cell reporter, cycloheximide protein synthesis inhibition counterscreen. AID 2314; in the data active = max response mostly above about 13%, no sharp cut-off; inactive = mostly below about 14%; note: read at 38.3 µM for the half of the compounds with a filed dose; 0% is about no effect
AMA1-RON2 inh: AMA1-RON2 (P. falciparum) interaction inhibition; 360,000 compounds, 0.2% hits; Potency, µM (highest dose often 58.2 µM), for inactives: at the top dose activity change, negative = inhibition, actives largely listed as inhibitors; AlphaScreen AMA1-biotinylated RON2 peptide binding; active = well fitted inhibition curve with a large enough effect; inconclusive = small, poorly fitted or top-dose-only effect; inactive = no such curve, though single readings can be large or run the other way;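 note: potency is the fitted concentration of half-maximal effect; 0% = vehicle wells and -100% = peptide control; nearly all actives have a fitted effect of over 45% in size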
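AMA1 (3D7) with his tag at 25 nM final met compounds first, then biotinylated RON2 peptide at 25 nM; detection used donor plus acceptor beads, 10 µg/mL apiece, read by AlphaScreen after 30 min at room temperature.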
Marburg entry inh: Marburg virus entry inhibition | 300,000 compounds, 1.8% hits | Potency, µM (series often up to 37.8 µM), for the others: at the top dose activity change, negative = inhibition, hits mostly inhibitors | Marburg virus pseudotyped entry inhibition, cell reporter; calls by dose curve; tested in HEK293 cells; note: potency is the fitted concentration of half-maximal effect; % is set by controls: 0 for no effect and ±100 for the full control effect
Lassa entry inh: Lassa virus entry inhibition | Lassa virus pseudotype entry inhibition, cell reporter | Potency, µM (series often up to 37.9 µM), without a hit: at the highest dose activity change, negative = inhibition, actives largely listed as inhibitors | 300,000 compounds, 1.2% hits; calls by dose curve; tested in HEK293 cells; note: potency is the fitted concentration of half-maximal effect; % is set by controls: 0 for no effect and ±100 for the full control effect; nearly all actives have a fitted effect of over 50% in size
Shiga inhibitor: Shiga toxin inhibition. Vero cells, Shiga toxin protein synthesis inhibition reporter. inhibition, % at 38.7 µM. 290,000 compounds, 9.2% hits. AID 2315; in the data active = inhibition mostly above about 28%, no sharp cut-off; inactive = mostly below about 43%; note: 0% is about no effect
Numbers without * were called inactive; ? = inconclusive; · = no result given; [ ] = remark or other dose. Only a selection was taken, and hits are over-represented in it overall.

SMILES	Cycloheximide cs	AMA1-RON2 inh	Marburg entry inh	Lassa entry inh	Shiga inhibitor
COc1ccc2c(c1)c(C(=O)CN1CCN(C)CC1)c(C)n2Cc1ccccc1	0	-1%	20µM*	-6%	-10
Cc1ccc(C)c(CN2C(=O)c3ccccc3S(=O)(=O)c3ccc(C(=O)N(C)C4CCCCC4)cc32)c1	·	·	?	-22%[46.1 µM]	·
O=C(C1=C(O)C(=O)N(CCCN2CCOCC2)C1c1ccccn1)c1cccs1 (stereo not given)	75*	·	-1%	·	43*
NC(N)=NCCC[C@@H](N)C(=O)NCC(=O)N[C@@H](CC(=O)O)C(=O)N[C@@H](Cc1c[nH]c2ccccc12)C(=O)O	-7	·	·	·	-14
Cc1ccnc(NC(=O)c2ccc(Cl)s2)c1	53*	-5%	·	·	70*
COc1cc(C(=O)OCc2cc(=O)n3ccsc3n2)cc(OC)c1OC	·	·	·	-25%[46.1 µM]	·
CC(C)Sc1nc(N)nc(-c2cccs2)c1C#N	33*	13%	?	14%	105*
OCc1ccccc1OCCCOc1cccc2cccnc12	26*	3%	-6%	-1%	53*
O=C(CCc1ccccc1)Nc1cc2c(cc1C(=O)O)OCCCO2	·	10%	3%	5%	·
CC(=O)Cc1nsc(NC(=O)c2ccco2)n1	-1	4%	14%	29%	2
COc1ccccc1CNCC(O)Cn1c2ccccc2c2ccccc21 (stereo not given)	-11	4%	8.2µM*	16µM*	-27
CCC(C)NC(=O)CN1C(=O)NC2(CCc3ccccc3C2)C1=O (stereo not given)	-4	-5%	21%[46.1 µM]	5%	-14
O=C(Nc1cccc(Cl)c1)NC1CC2CCC(C1)N2Cc1cccs1 (stereo not given)	-2	-1%	·	·	-4
CC1(C(=O)NCC2CC2)CCN1C(=O)C1(c2ccc(Cl)cc2)CC1 (stereo not given)	·	-4%	·	·	·
Clc1ccc(Nc2nc(-c3cccnc3)cs2)cc1	41*	-1%	?	1%	119*
Cc1ccsc1/C=N\NC(=O)c1cc(C(C)(C)C)[nH]n1	24*	-1%	12%	1%	104*
O=C(NC(=S)Nc1sc2c(c1C(=O)O)CCCC2)c1ccccc1	12*	57%	3%[46.1 µM]	21%[46.1 µM]	21
CCOC(=O)C1=C(Cc2ccc(OC)cc2)C(=O)c2ccccc2C1=O	27*	?	?	?	23
Cc1cc(C(=O)COC(=O)c2ccc(F)cc2F)c(C)n1C1CC1	·	-2%[11.6 µM]	5%	6%	·
CN(c1ccc(C(=O)Nc2cccc(O)c2)cc1)S(=O)(=O)c1ccccc1	19*	5%	?	-25%	21
CN(C)c1ccc(/C=C2\SC(N3CCCCC3)=NC2=O)cc1	41*	-7%	·	·	·
CNC(=S)N/N=C(\C)c1ccc(N2CCOCC2)cc1	61*	83%	·	·	85*
Cc1ccc(NC(=O)c2ccccn2)c(Br)c1	52*	71%	?	-22%	89*
CN1CCC(N(C)S(=O)(=O)c2ccc(NC(=O)COc3ccc(Br)cc3Cl)cc2)CC1	·	-6%	8.9µM*	6.3µM*	·
Cc1ccc2cc(NC(=O)c3ccccc3C)ccc2n1	34*	-4%	18%[46.1 µM]	-17%[46.1 µM]	81*
SMILES	Cycloheximide cs	AMA1-RON2 inh	Marburg entry inh	Lassa entry inh	Shiga inhibitor
c1ccc(Cn2c(NCc3ccccn3)nc3ccccc32)cc1	-2	38%	?	-18%[46.1 µM]	3
CCn1c2ccccc2c2nnc(SCC(=O)Nc3c(C)n(C)n(-c4ccccc4)c3=O)nc21	-4	-6%	-11%	-28%	-26
CCOC(=O)C1(Cc2ccccc2)CCCCCC1=O (stereo not given)	·	3%	-1%	14%	·
COCc1c(C(=O)NC2CCCCCC2)oc2ccccc12	22*	7%	-2%[46.1 µM]	0%[46.1 µM]	62*
COc1ccc(CCNC(=O)Cn2nnc(-c3cccc(C(F)(F)F)c3)n2)cc1OC	·	·	3%[46.1 µM]	-5%[46.1 µM]	·
COc1ccc(S(=O)(=O)n2nc(-c3ccco3)nc2NCc2ccc(C(C)C)cc2)cc1	·	·	5%[46.1 µM]	18%[46.1 µM]	·
Cc1ccc2nc(COc3cccc(NC(=O)COc4ccccc4F)c3)cc(=O)n2c1	·	·	·	8%[46.1 µM]	·
CC(=O)Nc1ccc(NC(=O)CSc2nnnn2-c2ccc3c(c2)OCCO3)cc1	10	4%	2%	-1%	-3
COc1ccc(-c2csc(N(CCCN(C)C)C(=O)c3ccccc3F)n2)cc1	-3	-15%	·	·	-13
CCC(=O)Oc1ccc(-c2cnc3ccccc3n2)cc1	32*	9%	?	?	60
CC1CCC(O)C/C1=C\C=C1/CCCC2(C)C1CCC2C(C)/C=C/C(C)C(C)C (stereo not given)	13	·	·	·	4
COc1ccc2c(c1)O[C@H](c1ccc3c(c1)OCO3)[C@@H](OC(=O)Nc1cc(OC)c(OC)c(OC)c1)C2=O	-4	·	?	-17%	-13
N/C(=N\OC(=O)c1ccccc1Br)c1cccc([N+](=O)[O-])c1	52*	-14%	·	·	118*
COc1ccc(N2CCN(C(=O)CSc3nnnn3-c3ccc4c(c3)OCCO4)CC2)cc1	-3	-8%	-6%	2.9µM*	-13
Cc1ccc([C@@H]2CC(=O)[C@@H]3CN(S(=O)(=O)c4ccc(C)cc4)[C@H](c4ccc(Cl)cc4)C[C@@H]3N2S(=O)(=O)c2ccc(Cl)cc2)cc1	·	2%	·	·	·
COc1ccc2oc(=O)c(C(=O)Nc3ccccc3O)cc2c1	36*	0%	·	·	46
Cc1cc(C(=O)NCCc2ccc(S(N)(=O)=O)cc2)c(C)o1	-6	-16%	-1%[46.1 µM]	6%	-16
COc1ccccc1Nc1nc2c(s1)CCC2	36*	9%	11%[46.1 µM]	1%	68*
Cn1c(N2CCC(C(N)=O)CC2)nc2c1c(=O)n(Cc1ccc(Br)cc1)c(=O)n2C	·	-1%	?	5%	·
Cc1ccc(NC(=O)Cc2noc3ccccc23)cc1	46*	-5%	?	?	68*
Cc1nnc(NCCc2ccccc2)c2ccccc12	42*	-8%	?	23%[46.1 µM]	132*
CCN1/C(=C\C=C2\C(=O)N(C)C(=S)N2C)Sc2ccccc21	28*	-3%	31%[46.1 µM]	15%	63*
CCNC(=O)c1c(NC(=O)c2cc(-c3cc(C)cc(C)c3O)n[nH]2)sc2c1CCCC2	·	114%	16%[46.1 µM]	16%	·
COc1cccc(/C=C/C(=O)N2CCN(c3ccccn3)CC2)c1	19	22%	·	·	19
C[n+]1nc(Nc2cccc3ccccc23)sc1-c1ccc(C(=O)O)cc1	18*	·	·	·	35*
Cn1ccnc1SCc1cn2ccccc2n1	30*	-5%	-15%	?	82*
CCc1ccc(OCC(=O)NNC(=O)c2cnccn2)c(Br)c1	18*	97%	·	·	39*
COc1ccc(CCNC(=O)c2noc3c2CCCC3)cc1OC	9.1*	-5%	-2%	-1%	2
